Source: PubChem BioAssay (Sanford-Burnham Center for Chemical Genomics)
Most compounds without a hit are left out; they make up all but 1.5% or so of the library.
HePTP inh – inhibitors of human HePTP phosphatase, primary screen, biochemical, absorbance, leukemia target; recombinant HePTP phosphatase activity, OD absorbance; inhibition, % at 20 µM; 110,000 tested, 0.64% active; in the data active = inhibition above about 50%
Mac1 fbg enh – enhancers of CD11b/CD18 adhesion to fibrinogen, primary screen, K562 cells, luminescence | Integrin beta-2 (Homo sapiens) + Integrin alpha-M (Homo sapiens), P05107+P11215 | AID 1499, 2009 | 93,000 tested, 0.07% active | ATPlite luminescence | activation, % at 10 µM;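 active = 10 µM primary screen giving 50% or more activity, confirmed by 40% or more on retest at that dose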
PLAP activator – PLAP enzyme activators, biochemical, luminescence, HTS; Alkaline phosphatase, placental type (Homo sapiens), P05187; purified PLAP enzyme, luminescent substrate read-out; stronger effect = higher value; activation fold at 20 µM; 96,000 tested, 1.2% active; AID 696, 2007; in the data active = activation fold above about 2
Target sequence (P05187 whole entry, looked up): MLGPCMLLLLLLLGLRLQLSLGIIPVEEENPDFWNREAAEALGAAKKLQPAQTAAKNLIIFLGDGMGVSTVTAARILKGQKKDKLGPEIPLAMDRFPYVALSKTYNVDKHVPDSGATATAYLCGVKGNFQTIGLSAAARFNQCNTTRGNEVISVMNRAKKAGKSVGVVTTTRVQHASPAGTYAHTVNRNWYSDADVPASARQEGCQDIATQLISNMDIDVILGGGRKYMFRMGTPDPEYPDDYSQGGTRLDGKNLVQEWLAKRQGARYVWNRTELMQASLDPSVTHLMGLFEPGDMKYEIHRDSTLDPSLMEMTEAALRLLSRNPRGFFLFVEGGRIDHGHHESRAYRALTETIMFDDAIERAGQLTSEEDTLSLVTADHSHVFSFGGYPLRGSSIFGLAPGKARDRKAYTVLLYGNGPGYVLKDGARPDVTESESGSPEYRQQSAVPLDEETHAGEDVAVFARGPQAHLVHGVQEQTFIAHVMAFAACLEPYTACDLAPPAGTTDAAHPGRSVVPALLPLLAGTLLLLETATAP
Mac1 fbg inh – inhibitors of CD11b/CD18 adhesion to fibrinogen, primary screen, K562 cells, luminescence; Integrin beta-2 (Homo sapiens) + Integrin alpha-M (Homo sapiens), P05107+P11215; AID 1497, 2009; inhibition, % at 10 µM; ATPlite luminescence; Mn2+ added to activate the integrin; 93,000 tested, 0.54% active;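 active = primary inhibition of 50% or more at 10 µM, then 40% or more on retest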
Hits are given with their value; – = inactive; · = no result shown.

SMILES	HePTP inh	Mac1 fbg enh	PLAP activator	Mac1 fbg inh
N#Cc1c(NC(=O)c2ccccc2Cl)n(Cc2ccccc2)c2nc3ccccc3nc12	·	–	·	100.0
CSc1ccccc1NC(=O)CN(C1CCCCC1)S(C)(=O)=O	·	–	2	–
O=C1NC(=S)N(c2ccc(Cl)cc2)C(=O)/C1=C\c1ccc(-c2cccc(C(=O)O)c2)o1	77.6	·	·	·
COc1ccc(CNC(=O)CN(c2ccc(C)cc2)S(=O)(=O)c2ccc(F)cc2)cc1	–	·	·	·
O=C(CCCN1C(=O)c2ccccc2C1=O)Nc1ccccc1C(=O)N1CCCCC1	77.5	·	·	·
CCOc1cc(C2Nc3ccccc3NC3=C2C(=O)CC(c2ccc(OC)cc2)C3)cc(Cl)c1O (centres undefined)	–	·	·	·
CC[n+]1c(/C=C2/C=C(C)CC(C)(C)C2)sc2ccc(OC)cc21	·	·	–	·
COc1cc(C2c3c(-c4ccccc4)n[nH]c3C(=O)N2c2ccccc2)ccc1O (centres undefined)	–	–	2.2	–
N#Cc1cc2c(nc1SCc1nc3ccccc3[nH]1)CCC2	–	–	2.1	–
CCOC(=O)C1NN=C(C(=O)c2ccccc2)C1c1ccc(OC)cc1 (centres undefined)	103.6	·	·	·
COc1ccc(C/C(N)=N/OC(=O)c2cccs2)cc1	–	·	·	·
CC(/C=C/c1ccccc1)=N\N=C1\NC(=O)C(Cc2ccccc2)S1 (centres undefined)	103.6	·	·	·
Cc1cc(=O)[nH]c(SCC(=O)Nc2ccc(Br)cc2)c1C#N	·	–	–	93.4
CCCCCCc1cc2cc(-c3nnc(-c4ccccc4OC)o3)c(=O)oc2cc1O	·	–	–	–
CC(=O)c1ccc(-n2nnnc2SCC(=O)Nc2cccc(NC(=O)c3ccco3)c2)cc1	·	·	–	·
CCN(CC)C(=O)COc1ccc2oc(C)c(C(=O)OC(C)C)c2c1	–	–	2.6	–
Clc1ccc(-c2noc(CSc3nnc(Cc4cccs4)n3-c3ccccc3)n2)cc1	·	–	–	68.9
C=CCc1c(C)nc(C)nc1N/N=C/c1ccccc1O	·	–	2.5	–
COc1ccc(NC(=O)COc2ccccc2)c(OC)c1	–	–	–	–
CCOC(=O)N1CCC(Nc2nc3ccccc3nc2NS(=O)(=O)c2ccc(Cl)cc2)CC1	–	–	–	91.5
CCc1cc(/C(Cc2ccc3ccccc3n2)=N\O)c(O)cc1O	·	–	–	60.2
COC(=O)C1=NN(C(=O)c2cccc(Br)c2)C(O)(c2ccccc2)C1 (centres undefined)	–	·	·	·
Clc1ccc(CN2CCC(c3nc4ccc(Cl)cc4[nH]3)CC2)cc1	·	·	–	·
CCCCCCc1cc2cc(-c3nnc(-c4ccccc4O)o3)c(=O)oc2cc1O	–	–	–	97.5
Cc1ccc(N2C(=O)/C(=C\c3ccc(-c4ccc(Cl)c(C(=O)O)c4)o3)C(=O)NC2=S)cc1	66.0	·	·	·
SMILES	HePTP inh	Mac1 fbg enh	PLAP activator	Mac1 fbg inh
O=C(Cc1ccc([N+](=O)[O-])cc1)Nc1ccccc1-c1ccccc1	–	·	·	·
Cc1ccc(OCC(=O)NNC(=O)C2CCN(c3nccc(C)n3)CC2)cc1	·	·	2.5	·
COCCCNC(=S)NNC(=O)Cn1nc(C)c(Br)c1C	·	–	·	–
CCc1cc(C(=O)Cc2nc3ccccc3[nH]2)c(O)cc1O	–	–	2.3	–
COc1ccccc1NC(=O)CSc1nnc(Cc2ccccc2)o1	–	–	–	–
CCN(CC)CCCOc1cccc(OC)c1	–	·	·	·
Cc1ccc(S(=O)(=O)/N=C2\C=C(Sc3ncn[nH]3)C(=O)c3ccccc32)cc1	–	·	·	·
CC[n+]1c(/C=C2\C=C(C)CC(C)(C)C2)sc2ccccc21	·	–	–	72.7
CCCCOc1cccc(C(=O)Nc2ccc(N3CCN(C(C)=O)CC3)cc2)c1	–	·	·	·
Cc1nc2c(C)c(-c3ccccc3)[nH]n2c(=O)c1Cl	–	·	·	·
COc1cc(/C=C2/SC(=S)NC2=O)ccc1OS(=O)(=O)c1ccccc1[N+](=O)[O-]	58.8	·	·	·
CCC(=O)NC(OCc1ccccc1)(C(F)(F)F)C(F)(F)F	–	·	·	·
COc1ccc(S(=O)(=O)CCc2nnc(-c3ccc(Br)cc3)o2)cc1	–	·	·	·
O=C1NC(=S)N(c2ccccc2)C(=O)/C1=C/c1ccc(-c2ccc(Cl)c(C(=O)O)c2)o1	–	·	·	·
O=C(Nc1cccnc1)c1cccc2c1C(=O)c1ccccc1-2	–	·	·	·
CCOC(=O)C1NN=C(C(=O)c2ccc(OC)cc2)C1c1ccccc1 (centres undefined)	–	·	·	·
CCNC(=S)NNC(=O)c1cc(-c2cccc(OCC)c2)nc2ccccc12	·	–	2.7	–
COCc1cc(C)nc(N2CCN(Cc3ccccc3)CC2)c1C#N	·	–	–	52.3
COc1ccc(/C=C2\SC(=S)N(CCCC(=O)Nc3nccs3)C2=O)cc1	–	·	·	·
CC1=C(C#N)C(=O)NC(=O)/C1=C\c1ccc(-c2ccc(Cl)c(Cl)c2)o1	67.2	·	·	·
COc1ccc(CCNC2CCN(Cc3ccccc3)CC2)cc1OC	–	·	·	·
CSCCC(C(=O)O)N1C(=O)/C(=C\c2ccc(-c3ccc([N+](=O)[O-])cc3)o2)SC1=S (centres undefined)	–	·	·	·
O=C(O)c1ccccc1C(=O)Nc1ccc2nc(SCc3nc4ccccc4[nH]3)sc2c1	–	·	·	·
COc1ccc(/C=C/C(=O)Nc2ccc(N3CCOCC3)cc2)cc1OC	–	·	·	·
N/C(=N\c1nc2c(c(=O)[nH]1)CCCC2)Nc1ccccc1Sc1ccccc1	·	–	2	–
SMILES	HePTP inh	Mac1 fbg enh	PLAP activator	Mac1 fbg inh
COc1cc(C2c3c(n[nH]c3C)C(=O)N2c2ccc(C)cc2)ccc1O (centres undefined)	–	–	2.2	–
Cc1cc(C)nc(N/N=C/c2ccc(C(F)(F)F)cc2)n1	–	·	·	·
COc1ccccc1N(CC(=O)Nc1cccnc1)S(=O)(=O)c1ccccc1	·	–	–	–
COc1cccc(N2C(=O)C(=O)/C(=C(\O)c3ccccc3)C2c2ccc(Br)cc2)c1 (centres undefined)	–	·	·	·
COc1cccc2sc(Nc3nnc(-c4ccc(F)cc4)o3)nc12	·	–	2.4	–
C#CCn1cc(/C=C2\C(=O)NC(=O)N(c3ccc(C)cc3)C2=O)c2ccccc21	85.4	·	·	·
CCc1ccc(-n2nnnc2SCC(=O)NNC(=O)c2ccco2)cc1	·	·	2.3	·
O=C(Nc1nccs1)c1nc(-c2ccccc2)n(-c2ccccc2)n1	–	–	–	–
COc1ccc(N(CC(=O)O)S(C)(=O)=O)cc1Cl	–	·	·	·
O=C(CSC1=NCCS1)Nc1ccnc2ccccc12	–	–	–	99.5
Cc1ccnc(N2CCC(C(=O)Nc3ccc(Oc4ccccc4)cc3)CC2)n1	–	–	–	–
Cc1cc(C)nc(N(C#N)CC(=O)c2ccccc2)n1	–	–	–	–
O=C(Nc1ncc(Br)s1)C(Cc1ccccc1)n1cccc1 (centres undefined)	–	–	–	79.2
CCc1cc(C(=O)Cc2ccc(F)cc2)c(O)cc1O	–	–	·	102.8
Cc1ccccc1CN(c1ccc(C(=O)Nc2cccnc2)cc1)S(C)(=O)=O	·	–	2.2	–
Cc1cc(C)nc(Nc2ncc(O)n2-c2ccc(C)c(Cl)c2)n1	–	–	–	–
COC(=O)C1=NN(C(=O)c2cccc([N+](=O)[O-])c2)C(O)(c2ccccc2)C1 (centres undefined)	103.9	·	·	·
Cc1csc(NC(=O)c2nc(-c3ccccc3)n(-c3ccccc3)n2)n1	–	–	2.8	–
CNC(=S)N(C)/N=C/C(=O)c1ccccc1	–	·	·	·
